Assay results taken from PubChem BioAssay (NCATS).
Inconclusive results are not listed. Where a call stands in place of a potency, no number is given. Active and inactive are the calls of the source. The call rests on the fitted dose curve; in most records, active means well fitted inhibition curve with a large enough effect; inconclusive means small, poorly fitted or top-dose-only effect; inactive means flat fitted curve, though single readings scatter.

Assay: P-glycoprotein substrates identified in KB-8-5-11 adenocarcinoma cell line, qHTS therapeutic library screen (AID 1346987); further: nearly all actives have a fitted effect of over 65% in size
Settings: KB-8-5-11 (P-gp overexpressing) viability, CellTiter-Glo, 72 h; series mostly up to 44.5 µM
Summary of the method: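 Human cervical adenocarcinoma KB-8-5-11 cells, selected in colchicine to over-express P-gp and assayed without it, were exposed for 72 h to titrated compounds. An ATP-based luminescent viability signal gave AC50.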

Structure (SMILES)	Potency
CCOC(=O)c1ccc(N(C)c2csc(-c3ccccc3)n2)cc1	inactive
O=C1NC(Cc2ccc(O)cc2)C(=O)N2CCCC12 (stereo not drawn)	inactive
CC1CCCC2OC2C(=O)c2c(O)cc(O)cc2CC(=O)O1 (stereo not drawn)	inactive
